Molecules are shown by their SMILES. The campaign covered roughly 300,000 compounds. About 37,000 (12%) were called active. The entries come from a sample that favours actives as a whole. A number with no mark means an inactive call. Cut-off read from the data, not from the text of the source: active = max response mostly above about 13% (no sharp cut-off); inactive = mostly below about 14%.

A short description of this assay: Cycloheximide Counterscreen for Small Molecule Inhibitors of Shiga Toxin. Note: read at 38.3 µM for the half of the compounds with a filed dose; 0% is about no effect. The following applies: cell reporter, cycloheximide protein synthesis inhibition counterscreen; stronger effect = higher value.
On to `CCOC(=O)c1c(S(=O)(=O)Nc2ccc(CN3CCC(C)CC3)cc2)c(C)n(C)c1C`, for which the max response is -1.22%. In the case of `CCOc1ccc(CCNC(=O)C(CC)n2nc(C)n3c(cc4sccc43)c2=O)cc1OCC` (stereo not given), the max response was -1.8%. For the molecule `Clc1ncn(CCOc2ccccc2)c1Cl`, the max response was -2.48%. On to `C=CCn1c(SCc2cccc(F)c2)nc2cc(C(=O)N3CCC(C(N)=O)CC3)ccc2c1=O`, for which the max response is -5.75%.

On to `Cc1ccc(C(=O)NCCN2CCOCC2)cc1C`, for which the max response is 0.531%. Turning to `CC(c1ccco1)N(C(=O)c1ccc(S(=O)(=O)N2CCCCC2)cc1)c1ccccn1` (stereo not given), the max response is 15.1% (active). Regarding `COc1cc(/C=N/NC(=O)c2cc(C)n(-c3ccc(F)cc3)c2C)cc(OC)c1O`, the max response was 18.9%.

Take `CCOC(=O)C1(CCOc2ccccc2)CCN(Cc2cc(OC)c(O)cc2Cl)CC1`: the max response is -2.51%.

Take `O=[N+]([O-])c1cc([N+](=O)[O-])c2cccnc2c1O`: the max response was 5.27%. In the case of `CCC(C)(C)NC(=O)CN(Cc1cccs1)C(=O)CNS(=O)(=O)c1ccc(F)cc1`, the max response is 1.08%. For `O=C(Nc1ccccc1)c1cccnc1Nc1ccccc1`, the max response was 15%. On to `COC(=O)c1ccc(Nc2ncnc3sccc23)cc1`, for which the max response was 39.2% (active). `S=C(Nc1ccc2c(c1)OCO2)N1CCCC1`: the max response was 25.6% (active). For the molecule `Cc1ccc(S(=O)(=O)NC(=O)Nc2nc(-c3ccc(F)c(F)c3)cs2)cc1`, the max response is 19.2% (active). The value for `COC(=O)C1=C(C(=O)c2ccc(C)cc2)C(c2ccccc2)n2nnnc2N1` (stereo not given) was 2.04%; that for `CCc1ccc(-c2nn(-c3ccccc3)cc2CSC(=N)N)cc1` was -12.4%. Take `O=C(O)/C=C/c1cn(-c2ccccc2)nc1-c1cccs1`: the max response is 20.8% (active). Take `Cc1ccc(SC(=O)COc2ccc(C)c(C)c2)cc1`: the max response is -5.87%. Regarding `COc1cccc(NC(=O)CC(c2ccc(OC(C)C)cc2)c2ccccc2OC)c1` (stereo not given), the max response is 2.51%. On to `NS(=O)(=O)c1ccc(CCNC(=O)CNC(=O)Cc2ccccc2)cc1`, for which the max response was 4.6%. The value for `Cn1cc[n+](C)c1COc1ccc(C=O)cc1` was 1.36%; that for `COc1ccc(-c2noc(-c3ccc(C)cc3)n2)cc1` was 39.5% (active); that for `COc1ccccc1CNC(=O)C1CCN(S(C)(=O)=O)CC1` was -1.24%. Turning to `O=C(CNC(=O)OCc1ccccc1)Oc1cc2oc(=O)cc(-c3ccccc3)c2cc1Cl`, the max response is 7.2%. Take `O=S(=O)(Nc1nccs1)c1ccc2c(c1)OCCO2`: the max response was 13.4%.

With `COc1ccc(-c2cc(C(=O)N3CCN(c4ccc(F)cc4)CC3)no2)cc1`, the max response is -1.58%.

With `O=C(Cc1ccccc1)N/N=C/c1ccc(Cl)cc1Cl`, the max response was 12%.

Take `CC1CCN(C(=O)Cn2nnnc2CN2CCOCC2)CC1`: the max response was -2.13%. Next, `Cc1cccc(N2C(=O)SC(N(CC(=O)O)c3cccc(C)c3)C2=O)c1` (stereo not given): 31.1% (active); `CC1(C)C(C=C(Cl)Cl)C1C(=O)N(Cc1ccc(Cl)cc1)C1CCS(=O)(=O)C1` (stereo not given): 3.61%; `Cc1n[nH]c(=S)n1/N=C/c1ccc(Br)o1`: -1.34%. For `COc1cccc(C(=O)NCCSc2ccc(Br)cc2)c1`, the max response was 3.16%.

As to `O=C(c1c(F)cccc1F)N1CCN(c2ncc(Br)cn2)CC1`, the max response is -1.54%.

With `CCC1OC(c2ccc([N+](=O)[O-])cc2)=Nc2ccccc21` (stereo not given), the max response was -5.5%. For `Cn1ccc(NC(=O)Nc2ccc(Cl)cc2)n1`, the max response is 36.8% (active). `O=C(NNC(=S)Nc1ccc(Br)cc1Cl)c1ccco1`: the max response was 43.8% (active).

Take `O=C(NN=C1CCC(=NNC(=O)c2cccnc2)CC1)c1cccnc1`: the max response was 22.4% (active). `CCn1c(SCc2cccc(C(=O)O)c2)nnc1-c1ccc(Cl)cc1`: the max response is -1.44%.

On to `Cc1[nH]n(-c2ccc([N+](=O)[O-])cc2)c(=O)c1C=NCCN1CCN(C(=O)c2ccccc2F)CC1`, for which the max response is -3.41%. The value for `C1=C(CCNc2ncnc3c2cnn3-c2ccccc2)CCCC1` was 34.6% (active); that for `COc1ccccc1Nc1cc(C(=O)NCCCN(C)C2CCCCC2)c2ccccc2n1` was -15.5%; that for `COc1ccc(C(=O)Nc2ccccc2C(=O)NCc2ccco2)cc1` was -2.2%. As to `CCCc1c(C(=O)Nc2ccc(F)cc2)cnn1-c1ccccc1`, the max response is 33.4% (active). As to `CCCCCNC(=O)C1c2ccccc2Oc2ccccc21`, the max response was -1.28%. Next, `NC(=O)COc1ccc(NC(=O)c2ccccc2-c2ccccc2)cc1`: -2.28%; `Oc1ccc(-c2cccc(-c3ccc(O)cc3)c2)cc1`: 29.3% (active). Turning to `O=C(Nc1cc(S(=O)(=O)N2CCOCC2)ccc1Cl)c1cc(=O)c2ccccc2o1`, the max response was 2.68%. With `Cc1ccc(O)c(NC(=O)c2cc(-c3ccco3)on2)c1`, the max response is 17.2% (active). On to `O=C(c1c(F)cccc1F)N1CCN(S(=O)(=O)c2ccc3c(c2)OCCO3)CC1`, for which the max response was 13.2%.

Regarding `Cn1cnc2c1c(=O)n(Cc1ccccc1C#N)c(=O)n2C`, the max response is 7.66%. As for `COc1ccc(C2=NOC(COC(=O)c3ccc4ccccc4n3)C2)cc1` (stereo not given), the max response is 12.5%.

For the molecule `CCCc1nc2scc(-c3ccc(C)cc3)c2c(=O)n1N`, the max response is 25.8%. In the case of `Cc1ccnc(N2C(=O)c3ccc([N+](=O)[O-])cc3C2=O)c1`, the max response is -0.576%. For the molecule `O=C1c2ccccc2C(=O)N1CCOc1ccc(F)cc1`, the max response is 34.9% (active). Consider `O=C(N/N=C/c1ccco1)c1ccc(NC(=O)C2CC2)cc1`, for which the max response was 2.6%. As for `CCOC(=O)CSC1=N/C(=C/c2ccc(-n3cncn3)cc2)C(=O)N1C(C)=O`, the max response is -4.18%. Next, `Cc1cc(/C=N/NC(=O)c2cccnc2)c(C)n1CC(C)C`: 42.1% (active). The value for `O=C(NCCNc1ccc([N+](=O)[O-])cc1)c1cccc2c(Br)cccc12` was -5.64%; that for `COc1ccc(NC(=O)C2C3CCC(O3)C2C(=O)O)cc1OC` (stereo not given) was -2.93%; that for `Clc1ccc(Nc2nc(-c3cccs3)cs2)nc1` was 37.5% (active).

On to `C/C(=N\NC(=O)C(N)=O)c1ccc2c(c1)OCCO2`, for which the max response is 15.2%. For the molecule `CC(=O)NS(=O)(=O)c1ccc(NC(=O)C2C3C=CC(C3)C2C(=O)O)cc1` (stereo not given), the max response was -2.43%.

`Cc1cccc(C)c1-n1c(C)cc(/C=C2\C(=O)NN(c3ccccc3)C2=O)c1C`: the max response is -1.17%. With `S=C(NCc1ccco1)NCc1ccccc1Cl`, the max response is -2.41%. As for `O=C1c2ccccc2S(=O)(=O)N1Cc1c(F)cccc1Cl`, the max response was -0.645%. Next, `O=C(Nc1ccnc(-c2ccncc2)n1)c1cccs1`: -2.6%; `CC[C@]1(O)CC2CN(CCc3c([nH]c4ccccc34)[C@@](C(=O)OC)(c3cc4c(cc3OC)N(C=O)[C@H]3[C@@](O)(C(=O)OC)[C@H](OC(C)=O)[C@]5(CC)C=CCN6CC[C@]43[C@@H]65)C2)C1` (stereo not given in full): -6.26%; `CCN1N=C(c2ccccc2)CCC1=O`: -2.27%. In the case of `Cn1c(=NC(=O)c2ccc3c(c2)OCCO3)sc2cc(S(C)(=O)=O)ccc21`, the max response is 3.13%.

For `COC(=O)c1ccccc1NC(=S)NC(=O)c1ccccc1F`, the max response was -2.77%.

Take `CCc1ccc2[nH]c(=O)c(Cc3ccccc3)c(O)c2c1`: the max response is 0.407%.

As for `CC(=O)Nc1ccc(C(=O)C(Cc2ccccc2)N(C)C)cc1` (stereo not given), the max response was 9.54%.

On to `CCCc1nc(-c2cc3cc(C)ccc3[nH]c2=O)no1`, for which the max response was 2.4%. Next, `COc1ccc2c3c(c(=O)oc2c1OCC(=O)C(C)(C)C)CCCC3`: 35% (active); `CC(C)CC(=O)NC(=S)Nc1cc(C(=O)O)ccc1Cl`: -4.75%.

As for `Cc1ccc(NC(=O)CN2CCC(C(N)=O)CC2)cc1[N+](=O)[O-]`, the max response was 15.7% (active). Take `COc1ccccc1C1C(C(N)=O)=C(C)Nc2nc(CCCO)nn21` (stereo not given): the max response is -5.85%. Next, `COc1cc(CC(=O)N2CCC(n3nccc3NC(=O)C3CC3)CC2)cc(OC)c1OC`: -1.39%; `Cc1cc(OC(C)C(=O)Nc2ccc(S(=O)(=O)Nc3onc(C)c3C)cc2)cc(C)c1Cl` (stereo not given): -2.3%; `O=C(CCN1C(=O)[C@@H]2Cc3ccccc3CN2C1=O)NCCc1ccccc1`: -1.26%.

On to `CC(C)Sc1nnc([C@H](Cc2ccccc2)NC(=O)OC(C)(C)C)o1`, for which the max response was -2%. On to `COc1ccc(SC[C@H](Cc2ccccc2)N2CCN(CCc3ccccc3)CCC2=O)cc1`, for which the max response is -4.06%. With `CCOC(=O)CN(C(=O)COc1nc(C)cc(C)c1C#N)c1ccc(Cl)cc1`, the max response was 1.33%. Regarding `COc1ccc(C2=NN(c3nc4ccccc4s3)C(=O)C2)cc1`, the max response was 25.8% (active).

As to `O=C(O)CCCC(=O)Nc1ccc(Oc2cccc(C(F)(F)F)c2)nc1`, the max response is 5.78%.

As for `CC(C)C[C@@H](N)c1nnc(SCC(=O)c2ccc(Cl)cc2)o1`, the max response was -2.64%. As to `CCn1ccnc1CNC(=O)CC1C(=O)NCCN1Cc1ccc(F)cc1Cl` (stereo not given), the max response is 8.96%. On to `CCOc1ccc(NC(=O)CCCCCN2C(=O)[C@@H]3Cc4ccccc4CN3C2=O)cc1`, for which the max response is 6.74%. Take `COC(=O)Cn1cnc2scc(-c3ccc(C)c(C)c3)c2c1=O`: the max response is -2.51%. For `CC(C)(C)Nc1c(N)c(=O)oc2ccccc12`, the max response is -1.31%. Next, `COc1ccc(S(=O)(=O)N2CCOC2CNC(=O)C(=O)NCc2ccc(F)cc2)cc1` (stereo not given): -1.46%.

Take `CSc1cccc(NC(=S)N(C(C)C)C(C)c2ccccn2)c1` (stereo not given): the max response is 9.01%. Turning to `CCN(c1ccccc1)S(=O)(=O)c1cc2c(cc1C)n(C)c(=O)c(=O)n2C`, the max response is 1.1%. Take `O=C1Nc2ccc([N+](=O)[O-])cc2C1=Nc1cccc(CO)c1`: the max response is -2.88%.

As to `Cc1nn(Cc2ccccc2)c(C)c1NS(=O)(=O)c1ccccc1`, the max response was 5.29%.

In the case of `Cc1ccc(C)c(NC(=O)CCC(=O)NNC(=O)c2cccs2)c1`, the max response was 5.25%. `Cc1ccccc1N1CC(c2nc3ccccc3[nH]2)CC1=O` (stereo not given): the max response was -2.15%. For `O=C(NCCc1ccccc1)c1ccc(NC2=NC3CS(=O)(=O)CC3S2)cc1` (stereo not given), the max response was 3.38%. In the case of `CN1CCN(NC(=O)Nc2ccc(Br)cc2)CC1`, the max response was 24.2% (active). With `CCc1c2c(nc3ccc(O)cc13)-c1cc3c(c(=O)n1C2)COC(=O)[C@]3(O)CC`, the max response was -1.28%.

The values are drawn from PubChem BioAssay AID2314 (National Center for Advancing Translational Sciences (NCATS), 2010).
